Screens deposited in PubChem by National Center for Advancing Translational Sciences (NCATS).
Pf Dd2 growth = blocks in vitro growth of P. falciparum Dd2; P. falciparum Dd2 growth, SYBR Green, 72 h; Potency, µM (highest dose often 28.9 µM), inactives show at the top dose activity, negative = inhibition, usual class: inhibitors; actives 4.3% (n = 120,000); AID 1347417; active means well fitted inhibition curve with a large enough effect;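 further: plate controls were DMSO vehicle for no effect and reference drug for full effect; nearly all actives have a fitted effect of over 65% in size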
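Infected erythrocytes (Dd2, 0.3% parasitemia, 2.5% hematocrit final) are added to compound in RPMI-1640/Albumax II medium, grown 72 h at 37C in low oxygen, then lysed with saponin/Triton-X containing SYBR Green and read by fluorescence.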
Starred values were filed as active, the others as inactive; i = inactive; [ ] = dose if it differs, or a comment. This excerpt belongs to a sample that is enriched for hits. Potency means the concentration at half of the fitted maximal effect.

SMILES	Pf Dd2 growth
O=C1NCCCCCCN(C(=O)c2cccs2)[C@H]2CCCC[C@@H]12	-18.0%
CNC(=O)CSc1cn(CC(=O)N2CCCCCC2)c2ccccc12	-24.5%
CCC(=O)N(C1CCOCC1)C1CCN(S(=O)(=O)c2ccc3c(c2)CCCC3)CC1	-8.2%
CC(C)N[C@H]1C[C@@H](Cc2cc(CO)on2)C1(C)C	-15.6%[44.1 µM]
FC1(F)CN[C@H](c2nc(C3CC3)no2)C1	i
Cc1cc(Cl)ccc1NC(=O)N1CCC(Oc2ncccc2C(=O)N2CCOCC2)C1 (stereo not drawn)	37.7%
CCn1ncc(CN2C[C@@H](CO)[C@H](NC(C)=O)C2)c1C	47.0%
Cc1cccc(NC(=O)Cn2c(=O)n(CC3CCC(C(=O)NCCc4ccccc4)CC3)c(=O)c3ccccc32)c1 (stereo not drawn)	11.2µM*
COCc1ncc(C)n1C1CCN(C(=O)C2CCC2)CC1	-4.0%
CCCCc1cc(C[C@@H]2C[C@H](NC(=O)NCC)C2(C)C)no1	i
COc1ccc(C[C@H](NC(=O)[C@@]2(O)C[C@@H](O)[C@H](O)[C@@H](NC(=O)CC(C)(C)C)C2)C(N)=O)cc1	8.5%
O=C(c1cccc(Cl)c1)N1CCC(c2nc3c(nnn3Cc3ccc(F)cc3F)c(=O)[nH]2)CC1	2µM*
CN1CCCCCC(O)c2cc(C(=O)NCCc3c[nH]c4ccccc34)ccc21 (stereo not drawn)	12.6µM*
COc1cc(CNCc2ccccc2C)ccc1OCC(O)CN1CCC(O)CC1 (stereo not drawn)	-6.4%
C[S+](=O)([O-])N1CC2(CCN(C3COC3)CC2)Cc2ccccc21	9.9%
O=C1[C@@H]2C[C@@H](CN2C2CCC2)Oc2ccccc2N1Cc1ccc(OC(F)(F)F)cc1	6.31µM*
CCc1ccccc1S(=O)(=O)Nc1cccn2nc(C(C)C)nc12	8.91µM*
OCC1CN(c2ccncn2)CC12CCN(CC1CCCCC1)CC2 (stereo not drawn)	-29.1%
Cc1ccc(CNC(=O)N2CCC(CC(=O)NC3CC3)C2)cc1 (stereo not drawn)	-17.6%
COCCCNc1nc2c(S(=O)(=O)c3ccccc3)nnn2c2ccccc12	1.3%
Cc1nc(-c2cccc(S(=O)(=O)N3CCC(C(=O)NCc4ccccc4Cl)CC3)c2)no1	24.8%
CN(Cc1ccc(-c2ccccc2)cc1)Cc1ccccc1Cl	-20.9%[44.1 µM]
Cn1cccc1CN1CCC(N2CCOC2=O)CC1	3.6%[44.1 µM]
Cc1ccc(-c2cn3c(n2)CO[C@@H](CNCc2ccc(-c4ccccn4)cc2)C3)cc1	12.6µM*
CCc1ccc(C(=O)N2CC(c3nnc(-c4ccc(C)cc4)o3)C3(CCOCC3)C2)cc1 (stereo not drawn)	i
SMILES	Pf Dd2 growth
Cn1cnc(S(=O)(=O)N2CCC3(CC2)N(CC2CC2)C(=O)CS3=O)c1 (stereo not drawn)	18.4%
COc1cccc(Nc2cc(CN3CCC(C)(NC(C)=O)CC3)cc(OC)c2)c1	i
Cc1ccc(NC(=O)Cn2c(=O)n(Cc3nc(-c4ccccc4)no3)c(=O)c3cc4c(cc32)OCO4)c(C)c1	86.6%
O=C1CC(c2ccccc2)N(S(=O)(=O)c2ccccc2)CCCCCN1 (stereo not drawn)	i
CC(C)N1C(=O)CO[C@H]2CCN(Cc3cccs3)CC[C@@H]21	1.1%[44.1 µM]
CN1CCc2c([nH]c3ccccc23)C12CCN(C(=O)Cc1cccnc1)CC2	-27.0%
CC(C)(C)CN1CCOC[C@H]1c1ncc(-c2ccc(S(C)(=O)=O)cc2)[nH]1	-23.9%[44.1 µM]
CN(Cc1ccco1)C(=O)c1cccc2c1CCN2C(=O)Nc1ccccc1	i
COc1ccc2[nH]c3c(c2c1)CCNC31CCN(C(=O)C2CC=CC2)CC1	i
COc1ccc2[nH]c(C(=O)N(CC3CC3)CC3CCCO3)c(C)c2c1 (stereo not drawn)	-4.5%
CN1CCC(OC2CCN(C(=O)C(C)(C)C)CC2)CC1	4.4%
CCOc1ccc(-c2cc3nc(C4CCN(C(=O)OC(C)(C)C)CC4)c(C(=O)Nc4ccc(C)cc4Cl)cn3n2)cc1	3.98µM*
Cc1ccc(-n2c(C3CCN(C(=O)c4ccc5c(c4)OCO5)CC3)n[nH]c2=O)cc1	-23.8%
Cc1cc(C)n(CC(=O)NCc2cc(N3CCOCC3)ncn2)c(=O)n1	-5.6%
Cc1cc(C(=O)NC2CCCc3c2[nH]c2c(Cl)cccc32)c2c(C)noc2n1 (stereo not drawn)	i
COc1cccc([C@@H]2CN(CC3CCOCC3)C[C@H]2C(=O)O)c1OC	-19.4%
O=C(NC1CCCCC1)N[C@H]1[C@H](O)[C@@H](N2CCCCC2)[C@@H]2OC[C@H]1O2	-6.8%[44.1 µM]
Cc1ccccc1Nc1c(-c2c(F)cccc2Cl)nc2ccc(Br)cn12	10µM*
